Compound activity from PubChem.
MEKK2mut PB1 HTS: MEK5 binding signal on mutant MEKK2 PB1, primary screen, biochemical, multiplex bead flow cytometry, Alexa488-MEK5 | hit rate 0.35% among 290,000 | AID 1530, 2009 | percent response, % at 10 µM | Alexa488-MEK5 binding to MEKK2 mutant; in the data active = percent response above about 24%, passing the limit was not always enough
UBC13 inh: UBC13 polyubiquitin chain formation inhibitors, primary screen, biochemical, TR-FRET, uHTS; inhibition, % at 20 µM; hit rate 0.47% among 330,000; in the data active = inhibition above about 45%, passing the limit was not always enough
MEKK3 PB1 HTS: modulators of MEKK3-MEK5 PB1 binding, primary screen, biochemical, wildtype MEKK3, multiplex bead flow cytometry, Alexa488-MEK5. Mitogen-activated protein kinase kinase kinase 3 (Homo sapiens), Q99759. bead-based flow cytometry, Alexa488-MEK5 binding to MEKK3; actives lie on both sides; 0 = blocked by unlabeled MEK5, 100 = vehicle. binding response (% of control), % at 10 µM. hit rate 1.4% among 290,000. AID 1529, 2009;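 active = binding response more than 3 SD above or below the average of its plate-row segment, actives on both sides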;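 note: Alexa488 bead fluorescence after subtracting the streptavidin-only scavenger bead signal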
Target sequence (Q99759 whole entry, looked up): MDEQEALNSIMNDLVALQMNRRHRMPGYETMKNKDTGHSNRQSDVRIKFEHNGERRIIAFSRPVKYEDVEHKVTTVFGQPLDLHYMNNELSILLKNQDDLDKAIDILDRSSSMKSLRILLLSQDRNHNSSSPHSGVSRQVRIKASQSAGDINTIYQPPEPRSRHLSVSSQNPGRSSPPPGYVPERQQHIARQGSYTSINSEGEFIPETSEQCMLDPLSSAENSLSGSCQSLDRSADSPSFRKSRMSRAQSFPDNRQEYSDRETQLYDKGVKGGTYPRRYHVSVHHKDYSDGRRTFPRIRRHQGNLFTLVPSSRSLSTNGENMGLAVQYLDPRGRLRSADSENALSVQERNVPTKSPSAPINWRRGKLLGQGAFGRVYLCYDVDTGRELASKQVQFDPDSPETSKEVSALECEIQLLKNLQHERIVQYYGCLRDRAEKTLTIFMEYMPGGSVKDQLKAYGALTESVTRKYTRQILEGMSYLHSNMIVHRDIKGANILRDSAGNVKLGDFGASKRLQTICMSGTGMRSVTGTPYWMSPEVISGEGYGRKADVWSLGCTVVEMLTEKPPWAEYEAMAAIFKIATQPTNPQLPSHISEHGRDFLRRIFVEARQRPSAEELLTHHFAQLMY
MEKK2 WT-MEK5: modulators of MEK5 binding to wildtype MEKK2, primary screen, biochemical, multiplex bead flow cytometry, Alexa488-MEK5; Mitogen-activated protein kinase kinase kinase 2 (Homo sapiens), Q9Y2U5; Alexa488-MEK5 binding to MEKK2 WT; actives lie on both sides; AID 1531, 2009; hit rate 1.1% among 290,000; binding response (% of control), % at 10 µM; in the data active = binding response below about 67% or above about 130%
MEKK2wt confirm: modulators of MEK5 binding to wildtype MEKK2, confirmation, biochemical, single concentration, multiplex bead flow cytometry | shares compounds with MEKK3 PB1 HTS | Alexa488-MEK5 binding to MEKK2 WT; actives lie on both sides | binding response (% of control), % at 10 µM | hit rate 2.4% among 5,900; in the data active = binding response below about 16% or above about 210%; inactive = in between
MEKK2mut-MEK5: mutant MEKK2 PB1-MEK5 binding signal retest – biochemical, single concentration, multiplex bead flow cytometry, confirmation | Alexa488-MEK5 binding to MEKK2 mutant | percent response, % at 10 µM | shares compounds with MEKK3 PB1 HTS | AID 1893, 2009 | hit rate 2% among 5,900; in the data active = percent response mostly above about 71%, no sharp cut-off; inactive = mostly below about 38%;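 note: higher means compound restores mutant binding toward wildtype level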
MEKK3 confirm: MEKK3 wild-type PB1 binding to MEK5, inhibitors, confirmation, biochemical, bead multiplex flow cytometry, single concentration, wildtype. Alexa488-MEK5 binding to MEKK3; stronger effect = lower value. AID 1894, 2009. hit rate 1.8% among 5,900. binding response (% of control), % at 10 µM. shares compounds with MEKK3 PB1 HTS;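 active = binding response below 72% of control, or above a set upper limit, though filed actives all read lower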;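 note: 100% = DMSO only wells and 0% = binding blocked by excess unlabeled MEK5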
The depositor's hits bear a star; x = no result shown; [ ] = another dose, or the depositor's remark. In the library only some 2.3% were active in any assay of this set; here they are far more common.

SMILES	MEKK2mut PB1 HTS	UBC13 inh	MEKK3 PB1 HTS	MEKK2 WT-MEK5	MEKK2wt confirm	MEKK2mut-MEK5	MEKK3 confirm
O=C(Nc1ccc(-n2ccc(C(F)(F)F)n2)cc1)Nc1cccc(Cl)c1	74*	4	141*	245*	109	-4	106
O=C(O)/C=C/C(=O)Nc1ccc(Oc2ccc(NC(=O)/C=C/C(=O)O)cc2)cc1	1	18	150*	106	87	-9	87
Cc1nc2ccccc2n1S(=O)(=O)c1ccc(F)cc1	3	1	96	98	x	x	x
Cc1cc(C)c2cc3c(ccn3C3OC[C@H](O)[C@H](O)[C@H]3O)cc2n1 (some centres not stated)	12	-4	102	6.0*[inhibitor]	109	12	104
Cc1ccc(NC(=S)N/N=C2\CCCCC2C)cc1 (configuration not stated)	0	5	103	100	x	x	x
Cc1ccc2nc(/C(C#N)=C\c3ccc([N+](=O)[O-])o3)[nH]c2c1	-10	-85	70*[inhibitor]	77	96	-3	98
CC(C)C(=O)Nc1nnc(SCC(=O)NCc2ccco2)s1	0	10	139*	106	104	4	103
CCOc1ccc2cc(/C=C/C(=O)c3ccco3)c(Cl)nc2c1	x	11	x	x	x	x	x
O=C(O)c1nn(-c2ccc(F)cc2)ccc1=O	2	0	101	98	x	x	x
CC(=O)Nc1cc(NC(=O)C2C3C=CC(C3)C2C(=O)O)ccc1Cl (configuration not stated)	1	-6	96	98	x	x	x
COc1ccc(/C=C\c2onc(C)c2S(=O)(=O)N2CCC(C(=O)NCc3ccco3)CC2)cc1	31	-7	130*	115	107	5	106
Cn1nc(C(F)(F)F)c2cc(C(=O)Nc3ccc(C(F)(F)F)cc3)sc21	-1	-6	95	96	x	x	x
COc1ccc(C2CC(=O)Oc3c(C(CCN4CCCC(C)C4)c4ccc(N(C)C)cc4)c(OC)cc(OC)c32)cc1 (configuration not stated)	17	35	105	152*	140	22	103
COc1ccc(C2CC(c3cccs3)=NN2c2ccc(C=O)cc2)cc1 (configuration not stated)	-4	x	88	63*[inhibitor]	82	-16	99
CCC1(c2ccccc2)NC(=S)N(c2ccc(C)cc2)N1 (configuration not stated)	-5	-11	108	98	x	x	x
COc1ccc2c(c1)-c1c(ssc1=S)C(C)(C)N2S(=O)(=O)c1ccc(C)cc1	2	-13	129*	101	99	-2	101
O=C(COC(=O)c1c(Cl)ccc(Cl)c1Cl)NC(=O)NCc1ccccc1	0	9	98	103	x	x	x
Cc1ccc(N2CC(C(=O)Nc3ccc(S(=O)(=O)N4CCCC4)cc3)CC2=O)cc1 (configuration not stated)	-13	0	60*[inhibitor]	45*[inhibitor]	100	9	104
COc1cc(Cl)c(C)cc1NC(=O)CSc1cc(Cl)ccc1Cl	11	-21	101	92	x	x	x
COc1cccc(CC(=O)Nc2nc3ccccc3[nH]2)c1	112*	-14	96	x	109	4	105
CC(C)Sc1cc(Cl)nc(NC(=O)Nc2ccccc2)n1	-1	4	102	99	x	x	x
CC(C)C(NS(=O)(=O)c1ccc2c(c1)OCCCO2)C(=O)O (configuration not stated)	1	-11	100	100	x	x	x
CCCCNC(=S)NNC(=O)c1ccoc1C	4	5	105	108	x	x	x
COc1ccc(-c2noc(CN3CCOCC3)n2)cc1OC	-65	-6	1.0*[inhibitor]	0.0*[inhibitor]	97	-6	98
CCCN1C(=O)/C(=C\C=C2/Sc3ccccc3N2CC)SC1=S	-26	x	37*[inhibitor]	7.0*[inhibitor]	30	-28	71*
